Gli-Sufu block – blocks Gli-Sufu signaling in a luciferase reporter. AID 588413. 340,000 compounds, 0.74% hits. Sufu-KO-LIGHT fibroblasts, Gli luciferase reporter luminescence. inhibition, % at 5 µM;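 active = inhibition above about 55%, limit read from the data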;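 also: 0% = DMSO-treated cells and 100% = wells with medium but no cells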
aSyn 5UTR inh – 5' untranslated region of α-synuclein, MLPCN primary screen. inhibition, % (tested at 7.5 µM). alpha-synuclein 5'UTR reporter, inhibitor activity. 300,000 compounds, 0.82% hits; in the data active = inhibition above about 60%;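 also: H4 neuroglioblastoma cells stably carrying SNCA 5'UTR luciferase fusion; 0% = DMSO wells and 100% = positive control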
Mdm2-MdmX inh – inhibitors of human Mdm2/MdmX interaction. O15151+Q00987. SaOS-2 split-luciferase Mdm2/MdmX complementation, luminescence. inhibition, % at 8 µM. 330,000 compounds, 3% hits. AID 485346;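 active = inhibition of at least 50% at 8 µM in the primary screen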
Target sequence (O15151 whole entry, looked up): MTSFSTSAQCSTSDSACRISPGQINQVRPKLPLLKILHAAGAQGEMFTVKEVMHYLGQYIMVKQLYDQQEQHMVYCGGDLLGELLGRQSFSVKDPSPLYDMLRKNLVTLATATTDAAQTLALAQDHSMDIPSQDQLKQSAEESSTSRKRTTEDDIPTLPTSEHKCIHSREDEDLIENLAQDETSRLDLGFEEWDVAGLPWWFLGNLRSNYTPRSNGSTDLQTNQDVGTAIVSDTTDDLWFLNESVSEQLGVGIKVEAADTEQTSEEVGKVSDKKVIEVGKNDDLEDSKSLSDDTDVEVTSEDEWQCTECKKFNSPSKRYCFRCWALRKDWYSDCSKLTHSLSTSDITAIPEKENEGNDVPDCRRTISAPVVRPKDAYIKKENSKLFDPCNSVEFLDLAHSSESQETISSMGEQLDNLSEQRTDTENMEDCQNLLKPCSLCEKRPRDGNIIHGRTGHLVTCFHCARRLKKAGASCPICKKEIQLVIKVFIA
Target sequence (Q00987 whole entry, looked up): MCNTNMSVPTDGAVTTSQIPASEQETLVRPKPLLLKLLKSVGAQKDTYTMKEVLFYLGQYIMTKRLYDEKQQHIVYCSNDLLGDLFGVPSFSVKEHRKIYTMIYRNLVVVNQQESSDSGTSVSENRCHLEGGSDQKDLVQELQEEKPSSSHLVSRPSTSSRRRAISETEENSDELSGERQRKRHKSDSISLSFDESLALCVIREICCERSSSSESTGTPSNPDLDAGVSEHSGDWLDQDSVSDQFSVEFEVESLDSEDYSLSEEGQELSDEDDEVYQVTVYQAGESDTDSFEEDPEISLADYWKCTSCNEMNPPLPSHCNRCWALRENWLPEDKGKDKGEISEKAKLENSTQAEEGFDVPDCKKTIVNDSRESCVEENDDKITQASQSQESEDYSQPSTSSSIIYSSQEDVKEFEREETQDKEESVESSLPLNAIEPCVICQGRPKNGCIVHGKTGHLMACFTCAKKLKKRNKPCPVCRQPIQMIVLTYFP
CSC inhib – cancer stem cell inhibition; AID 2717; inhibition, % at 7.5 µM; 300,000 compounds, 1.1% hits; cancer stem cell-like cells viability, luminescence; in the data active = inhibition above about 75%; tested in HMLE shEcad cells
697 NFkB inh – inhibitors of the PMA/ionomycin-induced NF-kB reporter in 697 B cells | 697 B-cell NF-kB luciferase reporter, 16 h | inhibition, % at 4 µM | 330,000 compounds, 0.33% hits | AID 435022; in the data active = inhibition above about 35%
Jurkat NFkB inh – lowers PMA/ionomycin-induced NF-kB signal in Jurkat cells; AID 435003; 330,000 compounds, 0.53% hits; PMA/ionomycin-induced NF-kB luciferase reporter, luminescence; inhibition, % at 4 µM; in the data active = inhibition above about 50%
Mdm2-MdmX conf – human Mdm2/MdmX binding inhibition, confirmed; shares compounds with Mdm2-MdmX inh; luminescent assay; inhibition, % at 8 µM; 10,000 compounds, 55% hits; AID 489028; in the data active = inhibition above about 40%
FLuc counter – counter-screen for Mdm2/MdmX inhibitors: full-length luciferase | shares compounds with Mdm2-MdmX inh | SaOS-2 full-length luciferase counterscreen, luminescence | inhibition, % at 8 µM | 6,200 compounds, 77% hits;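 active = mean inhibition at 8 µM reaching about 37%, which flags the compound as non-specific, limit read from the data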;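 also: p53-null SaOS-2 cells with luciferase driven by a doxycycline-inducible promoter; compound on cells about two nights before reading with doxycycline added after day one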
* = called active by the depositor; ? = inconclusive; · = no result given. Compounds with a hit are over-represented: about 4.5% of the library has one in this group of screens.

SMILES	Gli-Sufu block	aSyn 5UTR inh	Mdm2-MdmX inh	CSC inhib	697 NFkB inh	Jurkat NFkB inh	Mdm2-MdmX conf	FLuc counter
C/C(=N\NC(=O)c1nnn(-c2nonc2N)c1-c1cccs1)c1ccc(C)cc1	-9.6	-4.7	70.6*	-2.4	2.6	0.8	2.2	·
COc1cccc(CSc2nc3ccccc3cc2C=O)c1	18.9	71.0*	68.1*	-15.2	-7.5	49.1	64.3*	60.8*
NS(=O)(=O)c1ccc(NC(=S)N2CCN(Cc3ccc(Cl)c(Cl)c3)CC2)cc1	11.2	36.0	2.9	10.9	4.7	0.0	·	·
CC(=O)c1ccc(OC(=O)N(c2ccccc2)c2ccccc2)cc1	1.8	-4.1	10.3	-7.1	8.6	-0.5	·	·
CCc1nnc(NC(=O)CSc2nnc3c(n2)[nH]c2ccccc23)s1	-4.2	-9.4	14.7	-26.3	9.5	-15.5	·	·
COc1cc(NC(=O)c2cccc([N+](=O)[O-])c2)ccc1NC(=O)c1cc2ccccc2o1	-0.5	-12.7	81.4*	4.2	5.4	4.7	31.2	87.8*
COc1ccc(CCNC(=O)c2cc3c(=O)n4cccc(C)c4nc3n(CCCN3CCOCC3)c2=N)cc1	15.3	-67.3	65.1*	11.0	-27.1	7.6	16.8	·
O=C(/C=C/Nc1cccc(O)c1)c1ccccc1	-5.5	-180.5	-128.3	1.2	-72.4	-108.6	·	·
COC(=O)C1=C(C)N(CCCC(=O)O)C(=O)NC1c1ccc(C#N)cc1 (centres undefined)	-3.4	6.5	5.5	-8.6	9.4	5.9	·	·
O=C(O)c1cc2c(ccc3ccccc32)o1	2.1	-4.8	4.7	-12.8	13.2	2.0	·	·
Cc1ccc(NC(=O)CCC(=O)OCC(=O)c2ccc(Oc3ccc([N+](=O)[O-])cc3)cc2)c(C)c1	14.0	0.9	15.7	-3.1	11.5	2.8	·	·
CC1CCC(C(C)C)C(OC(=O)C[n+]2cccc(C(N)=O)c2)C1 (centres undefined)	-27.7	-2.8	11.6	·	11.6	0.9	·	·
O=C(c1ccc(S(=O)(=O)Cc2ccccc2Cl)c([N+](=O)[O-])c1)N1CCOCC1	-7.0	-0.4	51.1*	10.5	34.3	20.0	42.0*	49.0*
COc1ccc(N2CC(O)(c3ccc(OC(F)F)cc3)[N+]3=C2CCCC3)cc1 (centres undefined)	12.7	-10.1	-3.9	22.6	-37.3	-14.8	·	·
COC(=O)C1=C(C(=O)OC)[C@@H]2N(Cc3ccccc3)c3ccccc3[C@@]23C[C@@H](C(=O)OC)N(C(=O)c2cc(C)oc2C)C3=N1	-1.8	-18.5	56.6*	26.0	19.3	21.0	6.8	·
CCOc1ccc(OCC(=O)Nc2ccccc2N2CCCC2)cc1	6.2	-9.3	50.7*	-6.6	-11.2	41.8	71.7*	60.3*
COc1cc2cc(CN(CCc3ccccc3C)C(=S)NCCCN3CCOCC3)c(=O)[nH]c2cc1OC	26.1	20.7	51.8*	2.0	23.4	-19.2	20.2	·
COc1ccc(OC)c(NC(=O)c2cc(-c3cc(Cl)ccc3O)n[nH]2)c1	8.1	-17.4	87.8*	61.6	-45.4	-28.0	75.0*	41.8*
C/C(=N\NC(=O)c1ccccc1O)c1ccc(Br)s1	-42.7	-161.9	-32.1	-7.5	-44.5	-18.4	·	·
CN1CCN(Cc2c(C(=O)N/N=C/c3cccc(Br)c3)nnn2-c2nonc2N)CC1	15.9	7.4	83.8*	-7.1	5.3	39.9	5.6	·
CC(C)N1C(=O)N(c2cccc(Cl)c2)C(C)(O)CC1(C)C (centres undefined)	-30.4	16.0	13.3	-13.0	9.1	-6.8	·	·
COc1ccc(-c2cc(C3CCN(c4ccc(C(C)=O)cc4[N+](=O)[O-])CC3)[nH]n2)cc1	34.9	33.8	51.8*	75.9*	-35.9	16.5	46.4*	51.4*
Cc1ccc(NC(=O)c2cc(C)n(-c3ccccc3)c2C)cc1	46.2	105.6*	76.5*	16.4	-212.0	29.5	84.0*	41.2*
Cc1cc(C)c2nc(N3CCC(C(=O)NCC4CCCO4)CC3)sc2c1 (centres undefined)	-6.7	-17.9	-10.0	-18.8	-36.9	7.5	·	·
C/C(=N/NC(=O)CN(c1ccccc1)S(=O)(=O)c1ccccc1)c1ccccc1O	41.4	-7.3	71.8*	27.8	-8.9	19.2	60.1*	26.8
SMILES	Gli-Sufu block	aSyn 5UTR inh	Mdm2-MdmX inh	CSC inhib	697 NFkB inh	Jurkat NFkB inh	Mdm2-MdmX conf	FLuc counter
COc1cc(N(C(=O)Cc2cccs2)C(C(=O)NC2CCCCC2)c2ccc(C)cc2)ccc1-n1cnnn1 (centres undefined)	12.0	7.5	84.4*	0.1	8.6	2.7	18.9	·
O=Cc1ccc(O)c2ncccc12	64.2*	62.8*	56.0*	·	-5.1	14.6	34.0	·
CCn1c(=O)cc(SCC(=O)N2CCN(Cc3ccc4c(c3)OCO4)CC2)c2ccccc21	15.9	4.8	41.6	-5.6	30.0	9.2	·	·
COC(=O)c1[nH]c2ccc(Br)cc2c1NC(=O)C(C)N1CCN(C2CCCCC2)CC1 (centres undefined)	12.4	26.3	95.8*	-1.9	26.0	41.9	33.8	4.8
CCCCCn1c(CCC(=O)Oc2ccccc2OC)nc2c1c(=O)[nH]c(=O)n2CCCC	-1.0	-12.0	2.2	-3.5	-7.9	9.1	·	·
COc1ccc(S(=O)(=O)NNC(=O)C2COc3ccccc3O2)cc1[N+](=O)[O-] (centres undefined)	-0.9	-20.7	2.3	-0.1	10.9	5.0	·	·
CCCCCCCCCCOC(=O)Cn1c(COc2ccc(Cl)cc2)[n+](C)c2ccccc21	68.0*	82.6*	78.0*	108.6*	-0.7	32.5	74.0*	59.4*
S=C(NCc1ccc2[nH]c3c(c2c1)CCCC3)Nc1ccccc1Cl	0.3	25.4	64.2*	·	-11.5	-7.7	29.4	·
CCn1c(CC(=O)Nc2cccc(OC)c2)nnc1SCC(=O)Nc1nccs1	2.7	17.9	57.1*	-5.5	18.8	8.8	53.7*	58.7*
Nc1c(C(=O)NCc2ccc(F)cc2)c2nc3ccccc3nc2n1CCCN1CCOCC1	7.2	-4.7	54.0*	?	-20.1	2.2	20.2	·
CCC(C)N(C(=O)CN1C(=O)NC2(CCc3ccccc32)C1=O)C1CCS(=O)(=O)C1 (centres undefined)	0.5	·	-0.8	-9.8	11.9	-11.4	·	·
Cc1ccc(SCC(=O)N/N=C/c2ccco2)cc1	-21.1	-2.1	16.4	-4.3	19.9	2.8	·	·
COC(=O)/N=C/c1c(NCc2ccccc2)nc2c(C)cccn2c1=O	2.1	11.4	69.7*	-4.4	2.3	-12.6	32.9	·
CCOC(=O)C1(Cc2ccccc2C(F)(F)F)CCN(C2CCN(C(C)C)CC2)CC1	24.1	·	73.0*	23.5	-0.6	-3.2	59.1*	54.4*

Compound activity (PubChem BioAssay)
